Eight compounds from PubChem BioAssay (NCI) can be followed below.

Holding throughout (assay): NCI-60 one-dose screen, 48 h (100 = growth as untreated, 0 = no growth, -100 = all killed)
Holding throughout (details): 10 µM

For test [1], the system named is NCI-H23 lung.
Test [2] relates to NCI-H226 lung.
Test [3] relates to NCI-H322M lung.
In test [4] the test system is HOP-62 NSCLC.
Test [5] deals with NCI-H460 lung.
The test system of test [6] is HOP-92 NSCLC.
For test [7], the system named is NCI-H522 lung.
Test [8] deals with A549/ATCC NSCLC.
The subject of test [9] is 786-0 renal.
In test [10] the test system is COLO 205 colon.
Test [11] has as its system DU-145 prostate.
The subject of test [12] is K-562 leukemia.
Test [13] has as its system MALME-3M melanoma.
The subject of test [14] is MDA-MB-231 breast.
Test [15] relates to RXF 393 renal.
Test [16] has as its system SF-268 CNS.
Test [17] concerns SF-295 CNS.
Test [18] has as its system SF-539 CNS.
The subject of test [19] is UACC-257 melanoma.
The subject of test [20] is M14 melanoma.

Structures are written as SMILES. The panel holds about 83,000 compounds, 20% with a hit somewhere; the sample as a whole holds those more often.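 The endpoint reported here, percent growth, reads 100 for growth as untreated, 0 for no net growth and -100 for all cells dead.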 Unmarked numbers belong to inactive results. Calls of active or inactive are those of the source. The calls were made as follows: active = growth percent below 10; inactive = the rest.

For `COC(=O)CC1CC1C1Cc2c(nc(N(C)S(C)(=O)=O)nc2C(C)C)-c2ccc(F)cc21` (stereo not drawn), the growth was 69.1% in test [1]; 78.8% in [2]; 96.8% in [3]; 109% in test [4]; 94.6% in [5]; 84% in test [6]. The growth is 55.6% in test [7]; 92.3% in test [8]; 86% in [9]; 90.8% in test [10]; 92.7% in [11]; 34.3% in [12]. Besides, the growth in test [13] was 112%; in test [14] it was 69.3%; in test [15], 79.8%; in test [16], 93.8%; in test [17], 72.4%; in test [18], 96%. The growth in test [19] was 83.8%; in test [20] it was 70.4%.
As to `O=c1oc2ccc(-c3ccc(F)cc3F)cc2c(=O)n1-c1ccc(F)cc1`, the growth in test [1] is -27.8% (active); in test [2], -6.57% (active); in test [3], 1.43% (active); in test [4] it was -20.9% (active); in test [5], 2.62% (active); in [6], -23.8% (active). In addition, the growth in test [7] is -7.06% (active); in [8], 17.8%; in test [9], 8.17% (active); in test [10], 83.2%; in test [11], 14.5%; in test [12], 5.98% (active). The growth is -21.2% (active) in [13]; -5.38% (active) in [14]; -10.4% (active) in [15]; 2.76% (active) in [16]; -19.3% (active) in test [17]; -3.51% (active) in [18]. The figures for the growth in test [19] and in test [20] were 15.5% and 18.3%, respectively.
`CONC[C@]1(C)C=C2C(=O)[C@](C)(O)C3(CC3)C(C)=C2[C@H]1O`: the growth in test [1] is -82.6% (active); in test [2], -26.7% (active); in test [3], -9.89% (active); in test [4], -21.7% (active); in test [5], -24.4% (active); in [6], -16.6% (active). The growth in test [7] was -71.1% (active); in test [8], 5.7% (active); in test [9], 5.71% (active); in test [10], -79.1% (active); in [11], 2.57% (active); in test [12], 2.9% (active). Further, the growth is -73.5% (active) in test [13]; -33.5% (active) in [14]; -85.9% (active) in test [15]; -4.06% (active) in test [16]; -9.33% (active) in [17]; -80.5% (active) in test [18]. The growth in test [19] was -27.2% (active); in [20] it was -13.5% (active).
`N#Cc1c(-c2ccc(F)cc2)nc(SCc2ccc([N+](=O)[O-])cc2)nc1N1CCOCC1`: the growth in test [1] was 74.8%; in [2], 23.8%; in [3], 82.7%; in test [4] it was 34.7%; in test [5], 77.4%; in [6], 36.7%. Besides, the growth in test [7] was 41.3%; in test [8] it was 63.4%; in test [9] it was 30.2%; in test [10], 90.9%; in test [11], 73.3%; in test [12] it was 76.9%. The growth in test [13] is 42.8%; in test [14], 47.1%; in test [15], 9.79% (active); in test [16], 49.3%; in [17] it was 41.5%; in test [18], 26.2%. For the same compound, in [19], the growth is 54.2%.
As for `COc1cc2c(c(OC)c1OC)C(=O)CC(c1cccc(NC(=O)c3cccc(N)c3)c1)O2` (stereo not drawn), the growth was 91.1% in test [1]; 86.7% in [2]; 91% in test [3]; 100% in [4]; 79.2% in test [5]; 74% in [6]. Besides, the growth in [7] was 61%; in test [8] it was 85.3%; in test [9] it was 91.9%; in [10], 102%; in test [11], 83%; in test [12], 47.5%. Besides, the growth in test [13] was 78.8%; in [14] it was 68.3%; in test [15], 100%; in test [16] it was 81.7%; in test [17], 92.8%; in test [18], 95.3%. Further, the growth in test [19] is 93.4%.
Consider `COc1ccc(C(=O)NC(=S)N2CCN(c3ncnc4c3cnn4-c3ccccc3)CC2)cc1`, for which the growth was 60% in test [1]; 9.11% (active) in [2]; 66.8% in test [3]; 31.9% in test [4]; 55.8% in test [5]; 32% in test [6]. The growth is 41.2% in test [7]; 58.8% in test [8]; 82.8% in [9]; 79.7% in test [10]; 79.9% in test [11]; 62.7% in test [12]. For the same compound, the growth in test [13] was 57.8%; in [14], 80.2%; in test [15], 49.9%; in [16], 63.8%; in [17], 57.8%; in test [18] it was 32.3%. The growth is 54.4% in [19] and 63.1% in [20].
In the case of `CN(CCF)c1ccc(/C=C/C(=O)c2ccc(N)cc2O)cc1`, the growth in test [1] was 93.2%; in test [2], 93.8%; in test [3], 78.8%; in test [4] it was 106%; in [5], 71.9%; in test [6], 94%. The growth in test [7] was 67.5%; in test [8], 68.8%; in [9], 90.5%; in test [10], 111%; in [11], 69.6%; in test [12], 51.4%. Besides, the growth in test [13] is 102%; in test [14] it was 95.7%; in test [15], 82.8%; in [16] it was 93.7%; in test [17], 80.4%; in test [18], 83.5%. For the same compound, the growth in test [19] is 96.6%; in test [20], 107%.
With `C=C(c1ccc(OC)c(N)c1)c1cc(C)nc2ccccc12`, the growth in [1] is 12.3%; in test [2] it was 22.8%; in test [3] it was 37.8%; in test [4] it was 30.9%; in test [5], -4.48% (active); in [6] it was 53.8%. Besides, the growth in [7] was -29.4% (active); in test [8], 19.9%; in test [9] it was 22.6%; in test [10] it was -79.8% (active); in [11], 14.9%; in test [12] it was 11.3%. Besides, the growth in [13] is 49.9%; in [14] it was 10.5%; in test [15] it was 51.4%; in [16], 24.3%; in [17], 6.83% (active); in [18], -34.2% (active). Besides, the growth in [19] is 63.3%; in [20] it was 16%.
